Results as given in PubChem BioAssay (NCI).
This is part of a sample that, as a whole, favours compounds with a hit. Of some 83,000 tested, about 20% had one in any assay.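 Single-concentration screen, 48 h exposure, 96-well plates. Endpoint: percent growth. Below 10 = active.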 Values without a mark were called inactive. The source made the active and inactive calls.

Test system: MDA-MB-468 breast
Experiment: NCI-60 one-dose screen, 48 h (100 = growth as untreated, 0 = no growth, -100 = all killed)
Conditions: 10 µM unless noted

| Compound | growth |
| --- | --- |
| COc1ccc(/C=C2\SC(=Nc3ccccc3)NC2=O)cc1 | -84.8% (active) |
| Cc1cnc(C=O)c2cccc([N+](=O)[O-])c12 | 89.7% |
| O=C(CCCCCCNC(=O)C(O)(O)C(F)(F)F)Nc1ccc(Cl)cc1 | 16.9% |
| CCc1ccc(-c2ccc(COc3ccc(CC4SC(=O)NC4=O)cc3)cc2)cc1 (stereo not given) | 35.3% |
| O=C(/C=C/c1cc([N+](=O)[O-])ccc1Cl)c1ccccc1 | 57.6% |
| COc1ccc(-c2nc3ccc(-c4nnc(SCC(=O)Nc5ccc(C(=O)/C=C/c6ccc(Cl)cc6)cc5)o4)cc3[nH]2)cc1 | 98.1% |
| Cc1c(C(N)=O)sc2ncn(CC(=O)NN=C3CCCCC3)c(=O)c12 | 109% |
| Cc1ccc(S(=O)(=O)C2=C3C(=C(c4ccccc4)c4ccccc43)CN(S(=O)(=O)c3ccc(C)cc3)C2)cc1 | 51% |
| C#C[C@]1(O)CC[C@H]2[C@@H]3CC=C4c5sc(Nc6nc(C)cc(OC)n6)nc5CC[C@]4(C)[C@H]3CC[C@@]21C | 63.1% |
| COc1cc(N=Nc2cc(S(=O)(=O)O)cc3cc(S(=O)(=O)O)cc(O)c23)c(C)cc1N=Nc1c(S(=O)(=O)O)cc2cc(Nc3ccccc3)ccc2c1O | 115% |
| Nc1cc(C(F)(F)F)c(-c2cc(N3CCOCC3)nc(N3CCOCC3)n2)cn1 | -51.6% (active) |
| CN(C)c1ccc(N=Nc2ccc(Br)cn2)c(O)c1 | -6.7% (active) |
| COc1ccc(/C=C(/C(=O)N2CCN(Cc3ccccc3)CC2)c2cc(OC)c(OC)c(OC)c2)cc1O | 20.4% |
| O=C(CCl)Nc1ccc(NC(=O)c2cc(Cl)ccc2O)c(Cl)c1 | 79.7% |
| COc1cc(C(=O)c2ccccc2C(=O)O)c(OC)c2c1CCCC2 | 94.7% |
| Cc1ccc(S(=O)(=O)Oc2ccc3sc4c(CO)ccc(NCCN(C)C)c4c(=O)c3c2)cc1 | -75.1% [100 µM] (active) |
| Nc1cc2c([nH]c[n+]2CC#CCCl)c(SCC#CCCl)n1 | -57.1% (active) |
| COCCn1c(-c2csc(-c3cn(C)c4ccc(OC)cc34)n2)cc2cccnc21 | 37.9% |
| C/C=C/C1=CN2C(=O)c3cc(OC4OC(C)C(NC)C(C)(O)C4O)c(C)c(O)c3N=C[C@@H]2C1 (stereo not given in full) | -57.5% (active) |
| COc1cc(/C=C\C(=O)O)ccc1OCc1ccccc1 | 92.5% |

| Compound | growth |
| --- | --- |
| O=C1c2nsnc2C(=O)c2c(F)c(F)c(F)c(F)c21 | -50.4% (active) |
| Clc1nc(-c2ccccn2)nc2sc3c(c12)CCCCCC3 | -84.3% (active) |
| Cc1[nH]ccc2cc3nc4ccccc4c3cc12 | 10.7% |
| O=C1c2cccc3cccc(c23)C(=O)N1N1C(=O)c2cccc3c(NC4CCCCC4)ccc(c23)C1=O | 100% |
| COc1ccccc1NCc1cccn1Cc1ccc(F)cc1 | 82.6% |
| COc1ccc2[nH]c(=O)c(/C=N/Nc3nc(-c4ccccc4)cs3)c(O)c2c1 | 87.6% |
| CCN1C/C(=N\S(=O)(=O)c2ccccc2)N(CC)C1=S | 97.7% |
| Cc1cc(/C=C2\SC(=Nc3ccccc3)N(C3CCCC3)C2=O)c(C)n1-c1ccc(Cl)cc1 | -84.2% (active) |
| CCOC(=O)c1cc(C(=O)c2cc(OC)c(OC)c(OC)c2)n2c1ccc1c3cccnc3ccc12 | 61.5% |
| COc1ccc(-c2cn3c(ccc4ccccc43)n2)cc1 | 108% |
| COc1ccc(/C=N/NC(N)=S)cc1 | 82.6% |
| C#CCOc1ccc2ncnc(N3CCN(C(=O)CCl)CC3)c2c1 | -9.23% [8.25 µM] (active) |
| CCOP(=O)(OCC)OC[C@]12CCC(C)(C)CC1C1=CC[C@@H]3[C@@]4(C)CCCNC(C)(C)[C@@H]4CC[C@@]3(C)[C@]1(C)CC2 (stereo not given in full) | 53.5% |
| Cn1c(COC(=O)NCCc2ccccn2)nc2c(N3CCOCC3)nc(Cl)nc21 | -51.1% (active) |
| CN(C)c1ccc(/C=N/NC(=O)CSc2nc3sc4c(c3c(=O)n2-c2ccccc2)CCCCC4)cc1 | 26.2% |
| CC(C)(C)CC1(C)NC(=O)NC1=O (stereo not given) | 96.1% |
| CC1(C=O)NC(=O)NC1=O (stereo not given) | 101% |
| Oc1c(Cl)cc(Cl)cc1CNc1nccnn1 | 109% |
| Oc1ccc(CSc2nnc(-c3ccc(Oc4ccccc4)cc3)n2-c2ccccc2)c2cccnc12 | -2% (active) |
| COc1ccc(COc2ccc(/C=C3/C(=O)Nc4cc(Cl)ccc43)cc2)cc1 | 93.4% |
